Hits are enriched below; roughly 7.2% of the tested compounds scored in any of these assays.
ALR H2O2 inh: human ALR oxidase inhibition via reduced H2O2. P55789. purified ALR, DTT oxidation, H2O2 HRP-luminol luminescence. inhibition, % (test concentration not listed). actives 3.8% (n = 290,000). AID 485317;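 active = mean replicate inhibition above about 79%, with every replicate also reaching it, limit read from the data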
Efflux pump inh: inhibitors of Candida antifungal efflux pumps expressed in yeast | S. cerevisiae Candida pump triplex, Nile Red efflux | inhibition, % at 10 µM | actives 0.44% (n = 330,000);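 active = plate passing quality check with inhibition over a set limit, or well fluorescence over plate mean plus 4 SD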;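 note: Nile Red retained in pooled yeast measured as flow cytometry median fluorescence; 0% = buffer negative control and 100% = Enniatin B positive control; higher means more Nile Red kept so more efflux inhibition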
VLA-4 inh: inhibition in a human VLA-4 binding assay; VLA-4 expressing cells, ligand binding flow cytometry; inhibition, % (about 7 µM as worked out from the volumes in the protocol); actives 0.2% (n = 330,000); in the data active = inhibition above about 50%
Bfl-1 A1 inh: inhibitors of the anti-apoptotic protein A1, read as caspase activation; MEF A1-2A-BIM cells, Caspase-Glo 3/7 luminescence, 3 h; percent of clofoctol response, vehicle zero; caspase activation, % (concentration not given with the values); actives 0.066% (n = 330,000); AID 2462;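 active = over half of replicate activation scores above 10%, or exactly half above 10 with the replicate mean above 10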
AHR activator: activates the human aryl hydrocarbon receptor. activation, % at 5 µM. AHR-responsive luciferase reporter cells, luminescence. actives 2.5% (n = 320,000). P35869. AID 2796; in the data active = activation above about 47%;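 note: 0% = vehicle wells and 100% = reference agonist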
Mot1-301 SUMO: blocks SUMOylation pathway, rescuing yeast Mot1-301 growth. S. cerevisiae Mot1-301 growth rescue, ATP luminescence, 38.5C; percent above DMSO median, 100 means doubled. growth rescue, % at 18.8 µM. actives 1% (n = 320,000);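 active = every valid replicate shows activation above 250% relative to neutral control wells; inactive = the rest, any valid replicate at or below 250%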;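 note: OY570 slx delta 5 strain wells were the positive control but not used for scaling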
Active calls of the source: *; i = inactive; . = no result shown; + = active, no number.

SMILES	ALR H2O2 inh	Efflux pump inh	VLA-4 inh	Bfl-1 A1 inh	AHR activator	Mot1-301 SUMO
CCOc1cc(/C=C2\N=C3CCCCCN3C2=O)ccc1O	99*	0	23	1	8	.
O=C(NCc1ccccc1)C1(c2cccc(F)c2)CCCC1	.	0	-9	0	6	-12
O=[N+]([O-])c1ccc2[nH]c(O)c(N=NC(=S)Nc3cccnc3)c2c1	7	0	-5	1	62*	80
O=C(NCC1CCCO1)c1cc2ccccc2oc1=O (stereo not given)	-2	0	10	-1	-7	-18
Cc1cc(=O)oc2cc(OCCSCCN3CCCC3)ccc12	98*	0	3	1	1	7
COc1cccc2c1OCC/C2=N\NC(=O)COc1ccccc1C	-7	0	2	-1	48*	11
O=c1c2sc3ccccc3c2[nH]c(=S)n1CCN1CCOCC1	96*	0	3	0	2	-12
N#C/C(=C\c1cccnc1)C(=O)Nc1cccc2ccccc12	95*	0	20	0	24	30
CCOC(=O)Cc1csc(NC(=O)Cc2ccc(Br)cc2)n1	-4	0	4	0	0	23
Nc1nc(NC(=O)C(Cl)(Cl)Cl)nn1-c1ccccc1	-4	0	-4	0	1	-18
COc1ccc(-c2nc(-c3ccc(Br)o3)no2)cc1OC	-15	0	-2	-1	-3	3
CN(C)c1ccc(/C=N/OC(=O)Nc2ccccc2Cl)cc1	73	0	12	0	2	419
CC12CN3CC(C)(CN(C1)C3c1ccc3c(c1)OCO3)C2O (stereo not given)	0	0	3	0	2	+
Fc1ccc(N=C2NN=C(c3cc(F)ccc3F)CS2)cc1	-3	0	13	1	12	-20
COc1ccc(N2CCN(C(=O)CSc3ncn[nH]3)CC2)cc1	99*	0	-3	0	0	-11
Cn1c(=O)c2[nH]c(N=Nc3ccc(N)cc3N)nc2n(C)c1=O	86*	0	7	1	5	-21
COC(=O)C1=C(C(=O)OC)C2C(C)=CC(C)=CN2C(C(=O)OC)=C1C(=O)OC (stereo not given)	-8	1	2	0	4	-15
Cc1ccn2c(=O)c(NC(=O)c3cccs3)c(C)nc2c1	17	0	7	-2	1	-20
COc1cc(-c2nc3cnccn3c2NC(C)(C)CC(C)(C)C)ccc1O	99*	0	-4	1	-1	-20
COC(=O)c1ccc2nc(C)cc(Nc3ccc(N(C)C)cc3)c2c1	99*	0	18	0	32	6
CCc1ccc(NC2CC(=O)N(c3ccc(OC)cc3OC)C2=O)cc1 (stereo not given)	-1	0	-11	0	1	17
Brc1cccc(Nc2nc(-c3cccnc3)cs2)c1	3	0	10	1	70*	78
CSc1cccc(NC(=O)Nc2nc3c(C)cccc3s2)c1	5	0	12	-2	119*	3
CS(=O)(=O)N(CC(=O)NCc1ccccn1)Cc1ccc(Cl)cc1	99*	0	-7	-1	-1	-9
Cc1sc2nc(CSC(C)C(=O)Nc3ccc(C#N)cc3)[nH]c(=O)c2c1C (stereo not given)	98*	0	-8	-1	6	-15
SMILES	ALR H2O2 inh	Efflux pump inh	VLA-4 inh	Bfl-1 A1 inh	AHR activator	Mot1-301 SUMO
O=C(NC(CO)(CO)CO)[C@@H]1CCCN1S(=O)(=O)c1cccc2cccnc12	-1	0	8	0	-1	11
Cn1nnc2c(NCc3ccco3)nccc21	0	0	3	0	2	-7
COc1ccc(Nc2nc(N)nc(CN3CCN(c4ccc(F)cc4)CC3)n2)cc1	99*	0	1	1	5	10
Cc1cc(C(=O)N/N=C/c2c[nH]c3ccccc23)c(C)o1	43	0	13	0	56*	374
Cc1ccc(CSc2ncnc3onc(C)c23)cc1	-3	0	13	0	1	-6
O=[N+]([O-])c1ccc(/C=N/n2cnc3ccccc32)s1	-19	0	-8	0	27	378*
CC1(C)CC(NC(=O)c2ccncc2)CC(C)(C)N1O	0	0	0	1	3	-7
CN(C)C(=O)/C(C#N)=C\c1cc(Br)c(Sc2ccc(Cl)cc2)o1	93*	0	19	-2	0	-13
O=C(Nn1c(-c2ccccc2)nc2ccccc2c1=O)c1cccs1	-5	0	-1	0	51*	-15
O=C(Nc1ccc2ccccc2c1)c1cccnc1	-20	0	1	0	52*	2
COc1ccc(-c2nc3cc(C)ccn3c2NC(=O)c2ccccc2OC)cc1	38	0	-15	-1	53*	15
COc1ccc(NC(=O)c2cccc3cccnc23)cc1S(N)(=O)=O	-3	0	2	-1	-3	86
CCSc1nnc(NC(=O)c2ccc3ccccc3n2)s1	3	0	6	0	64*	-21
CN(CC(=O)O)S(=O)(=O)c1ccc(F)cc1	-4	0	8	0	1	-8
Cc1nc2ccc(S(=O)(=O)N(C)CC(=O)NCc3ccc(N(C)C)cc3)cc2s1	85*	0	-2	1	3	11
S=C(NCc1ccccn1)Nc1ccc(Cl)cc1Cl	-5	0	-6	-1	4	7
O=C(NC(=S)Nc1cccc2cc(O)ccc12)c1ccco1	94*	0	3	0	31	0
Cc1ccc(O)c(C(=O)c2cnc3c(c2)CN(C)C(=O)N3)c1	12	0	-12	0	6	9
CCSc1nnc(NC(=O)/C=C/c2ccco2)s1	2	0	5	-1	60*	3
Cc1ccc(-c2cnn(-c3ccccc3)c2N)cc1	1	0	-1	-11	3	-39
COc1cc(C(=O)OCC(=O)Nc2ccccc2C(=O)NC2CC2)c([N+](=O)[O-])cc1OC	-3	0	5	1	0	5
CCn1c(N)c(C(=O)NCC2CCCO2)sc1=S (stereo not given)	99*	0	6	0	2	-10
CC(C)(C)C(=O)OCc1nc(-c2ccc(C(F)(F)F)cc2)cs1	-3	0	-1	0	-1	7
NNC(=O)c1cccc(COc2cccc(Br)c2)c1	-5	0	1	-1	51*	-7

Screening data (PubChem)
